# Laboratory results from PubChem BioAssay AID489008 (National Center for Advancing Translational Sciences (NCATS), 2010).
# Results filed as inconclusive are left out. Activity calls are given as the source filed them. Calls follow the shape of the dose curve; as a rule, active = well fitted inhibition curve with a large enough effect; inconclusive = small, poorly fitted or top-dose-only effect; inactive = flat fitted curve, though single readings scatter.
# Target: Ferritin light chain (Equus caballus) (UniProt P02791)
# Sequence (P02791 2-175 limits assumed): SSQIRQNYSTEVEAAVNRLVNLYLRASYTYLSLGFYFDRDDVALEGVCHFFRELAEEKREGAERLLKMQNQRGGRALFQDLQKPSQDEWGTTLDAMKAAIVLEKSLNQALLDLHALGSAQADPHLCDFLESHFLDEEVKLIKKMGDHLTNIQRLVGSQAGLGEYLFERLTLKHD
# Experiment: Confirmation Assay for Identification of Novel General Anesthetics; also: nearly all actives have a fitted effect of over 40% in size
# Details: apoferritin 1-aminoanthracene fluorescence displacement
# Outline: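 Competitive displacement of profluorescent 1-aminoanthracene from 10 uM horse-spleen apoferritin in 50% saturated 1-AMA/PBS; 10 min RT, fluorescence Ex 380/Em 535. Normalized to free 1-AMA and complex; four-parameter Hill fit.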
# Potency is read from the fitted curve at half-maximal effect.
row,Compound,Potency
1,Nc1cc(N)nc(SCC(=O)N2CCc3ccccc32)n1,7.08 µM (active)
2,Fc1ccccc1CNc1cc(Cl)cc(Cl)c1,14.1 µM (active)
3,O=S1(=O)CCOCCCN1Cc1ccccc1Br,12.6 µM (active)
4,CC(C)CCOc1ccc(C2N=C(N)Nc3nc4ccccc4n32)cc1 (centres undefined),12.6 µM (active)
5,Cc1cc(C)cc(NC(=O)N2CCCCCCC2)c1,6.31 µM (active)
6,Cc1ccc(S(=O)(=O)NCCC2=CCCCC2)cc1C(N)=O,7.08 µM (active)
7,Cc1ccc(CN=C2Nc3ccccc3CS2)cc1,14.1 µM (active)
8,O=C(Nc1cccc(Cl)c1)N1CCc2ccccc2C1,11.2 µM (active)
9,Cc1cc(N2CC(C(=O)Nc3nccs3)CC2=O)ccc1C(C)C (centres undefined),14.1 µM (active)
10,CC1CCCC(NC(=O)COC(=O)CCc2ccccc2)C1C (centres undefined),25.1 µM (active)
11,O=c1c2ccccc2nnn1Cc1ccccc1Cl,15.8 µM (active)
12,Nn1cnnc1SCC(=O)Nc1ccc(C2CCCCC2)cc1,7.08 µM (active)
13,Cc1ccc(NC(=O)c2ccccc2)cc1OC(=O)c1ccccc1,28.2 µM (active)
14,O=C(Nc1ccc(Br)cc1)N1CCCCCCC1,6.31 µM (active)
15,Cc1nnc(SCc2ccc(F)cc2Cl)s1,22.4 µM (active)
16,Nc1ccc(Nc2ccccc2)c(Cl)c1,12.6 µM (active)
17,CC(=O)Nc1ccc(C(=O)OCC(=O)NC2CCCCCCC2)cc1,15.8 µM (active)
18,CCCNC(=O)c1csc2c1CCCCC2,28.2 µM (active)
19,Cc1ccc(NC(=O)C2COc3ccccc3O2)cc1C (centres undefined),17.8 µM (active)
20,CC1(C)CC(=O)c2c(Cc3ccccc3)noc2C1,14.1 µM (active)

row,Compound,Potency
1,c1ccc(CCNc2nc3ccccc3s2)cc1,10 µM (active)
2,COc1cc(CNCCO)ccc1OCCc1ccccc1,15.8 µM (active)
3,CC1CCCN(C(=O)Cc2cccc3ccccc23)C1 (centres undefined),31.6 µM (active)
4,CC(C)(C)CC(=O)Nc1ccc(Nc2ccccc2)cc1,17.8 µM (active)
5,O=C(Nc1ccc(F)c(Cl)c1)N1CCCCCC1,7.94 µM (active)
6,CC1Cc2ccccc2N1C(=O)CSc1nnnn1C (centres undefined),28.2 µM (active)
7,Cc1ccc(Cn2cccc(NC(=O)NC3CCCCC3)c2=O)cc1,15.8 µM (active)
8,COc1cccc(NC(=O)CN2C(=O)NC(C)(CCC(C)C)C2=O)c1 (centres undefined),17.8 µM (active)
9,COc1ccccc1CC(=O)Nc1cc(Cl)ccc1O,17.8 µM (active)
10,Cc1csc(Nc2ccccc2)n1,35.5 µM (active)
11,O=C(CCC1CCCCC1)Nc1nccs1,39.8 µM (active)
12,N#Cc1ccc(NC(=O)COC(=O)CNC(=O)C2CCCCC2)cc1,15.8 µM (active)
13,Cc1cc(OC(C)C)c2c(-c3ccccc3)cc(=O)oc2c1,35.5 µM (active)
14,Nc1cc(Cl)ccc1Oc1ccc2ccccc2c1,15.8 µM (active)
15,O=c1sc2ccccc2c(=O)n1Cc1ccccc1F,8.91 µM (active)
16,Cc1ccc(F)c(NC(=O)CCc2ccccc2)c1,15.8 µM (active)
17,Cc1ccc(NCc2ccccc2O)c(C)c1,12.6 µM (active)
18,COc1ccc(NC(C)c2ccccc2)cc1 (centres undefined),15.8 µM (active)
19,Nc1c(C(=O)NCc2ccccc2)nnn1Cc1cccc(Cl)c1,3.98 µM (active)
